# Reference: the supplement of paper PMC6555819
# Legend:
# Test in all cases: PBM binding z-score (relative to random genomic background probes); higher = stronger binding; sequences stand for … in GC…GCGATTGACAGCGTAGAATGAAGG
# [1] = test system: RARb homodimer (NR concentration 270 nM)
# In short: (§1)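 Custom Agilent 4×180K protein-binding microarrays carried double-stranded probes, each with a 34-nt variable region. These regions held direct-repeat seeds, single-nucleotide variants, half-site ablations and random human genomic background sequences. Ligand-free nuclear receptor dimers were incubated on the arrays for 1 h, antibodies against each partner (one per run) detected binding, and scanned fluorescence was regression-normalized. Binding z-scores take the random background probes as reference.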
# [2] = test system: RARg:RXRa (NR concentration 270 nM, RXRa partner concentration 90 nM)
# In short: as §1
# [3] = test system: RARg homodimer (NR concentration 270 nM)
# In short: as §1
# [4] = test system: RXRa DBDmut IVT, anti-RXR (DBD mutation: RXRa K156A/R161A, NR concentration 90 nM)
# In short: as §1
# [5] = test system: RXRa homodimer (NR concentration 180 nM)
# In short: as §1
# [6] = test system: THRa:RXRa (NR concentration 90 nM, RXRa partner concentration 90 nM)
# In short: as §1
# [7] = test system: THRa homodimer (NR concentration 90 nM)
# In short: as §1
# [8] = test system: VDR homodimer (NR concentration 270 nM)
# In short: as §1
Sequence,PBM binding z-score [1],PBM binding z-score [2],PBM binding z-score [3],PBM binding z-score [4],PBM binding z-score [5],PBM binding z-score [6],PBM binding z-score [7],PBM binding z-score [8]
AGAATGCGGTTATTAAGATCAGGGAATTGCGGTC,-0.19,-0.0734,0.152,-0.072,-0.0867,-0.0645,-0.416,-0.264
ATCTCTAGGTAACGAGTTCAGTGAAAGAGAGGAC,1.67,1.08,1.07,1.58,1.01,1.97,1.21,4.11
TCACGGAGGACACGAAAGGTCAGAGCTCGACATC,4.82,4.96,5.55,1.1,4.31,3.55,1.26,1.17
AGAATGAGGTTAAGATCAGTGAAACAGAATACAT,0.841,2.07,1.34,0.64,2.31,2.31,0.766,0.283
GCTATTAGTTGAAAGGGTAACCGAATGATTCTCG,0.907,0.593,0.407,1.01,0.952,0.527,0.212,-0.0669
TTACCCAGGTGAGCTGAGGTCGTTGATCCAACTC,1.17,0.816,0.509,-0.172,1.19,4.32,1.8,2.27
ACTATTAGTTGACTTGGGGCAACCGATACGACGC,0.856,0.552,0.701,0.839,0.366,1.29,0.534,0.357
ACTAATAGTTGAGACGAGGGCAACCGATAGGTTG,1.37,0.936,1.15,0.345,0.834,3.43,0.12,0.709
CGCGAAAGGTCGTGCTCAGGTGAGTATACCAAAC,3.1,5.55,4.27,2.19,5.98,4.17,1.26,1.18
CCAGACGGGTGAAAGGTAACTCAGTCTGGTACGC,0.112,0.694,0.136,-0.879,1.81,0.461,-0.444,-0.582
ACTAGTTGGTGAGCTGAGGTCACACACAATTCGG,3.86,3.85,3.11,0.874,4.01,4.44,5.07,3.31
TAGCCTAGGTCATTGGGCAAGTATAGTACGCATC,2.69,3.66,4.09,1.86,2.94,2.63,0.731,1.44
TCTGCTAGGTCAGTTGCTCAGCTAACGAGCTGCC,1.89,2.18,3.06,0.567,0.527,1.01,-0.484,-0.87
ACTAGCAGGCCAAGTTTGGGTCACTCACACAAAG,2.45,2.62,1.68,0.307,1.08,2.56,1.24,0.348
AGCACGAGGGCAATGAGTTGATAGCACGGGTGGC,0.927,1.16,1.72,2.14,0.851,0.817,-0.487,3.16
ATAGACAGGTGAGTGAAGGTAACTCAGCTGGACG,0.264,0.515,0.582,-0.459,0.665,1.68,-0.333,-0.359
TCATATAGGTAAGTGCTAGGTGAAAGTCCGATCT,0.823,0.114,0.186,1.23,0.629,0.873,0.473,0.173
TCGAGTAGGTTAGGGGCATACAGAATGGCGTCGA,0.759,0.546,0.52,0.367,1,0.925,0.135,0.73
CCCACTGGGCCAAGGTCATTGATCAGTCAAAGCA,3.19,3.57,3.06,0.687,3.2,3.3,2.16,3.07
CATACTGGGCCAAAAAGGTCATTGATGCCGATAA,4.48,4.89,4.82,1.25,5.11,3.14,0.641,3.14
CCTGCTAGGTCATGGTCAGCTCATCTACAGTATG,3.46,3.88,4.57,1.95,2.65,3.24,1.26,0.458
CGAACTAGGTCATTGACAGGAGAGTGAATAGTAA,2.29,3.65,4.2,2.21,2.23,2.48,0.629,0.844
CGTCCAAGGTCATAGGAGGTCAGTGAGGACAGAT,5.13,6.73,7.15,4.28,6.16,5.22,4.53,5.81
CCTGCTAGGTCAAGGTCAGCTAATCTACAGTATG,5.07,5.45,7.01,2.36,4.54,3.97,2.88,1.23
CGAACAAGGGCATGAGTTGATAGCAAATGCCGAT,0.58,1.12,1.42,1.3,0.715,0.492,-0.294,1.18
ATCTCTAGGTAAGAAGTTCAGTGAAAGAGAGGAC,1.85,1.25,1.48,0.26,0.531,0.982,0.234,1.52
CCTCGGAGGACAACAGGAGGTAAGAGCTGCCAGA,0.361,0.652,1.09,-0.216,-0.00959,0.811,-0.12,-0.145
AGAATGAGGTTACCAAAGATCAGCGAAACGCTTG,0.525,2.03,1.45,1.07,2.44,2.73,0.456,0.187
